Reference: PubChem BioAssay AID1159580 (chemical genetic matrix, 2015)
Screen size: about 5,500 compounds; about 2,000 (36%) were called active. Roughly 18% stayed inconclusive and do not appear here. No stated cut-off is given here; in the data, active means normalized growth mostly below about 0.91 (no sharp cut-off); inconclusive means no clear call, values can overlap the other calls; inactive means mostly above about 0.92. Some of the results follow.

Experiment: chemical genetic growth profiling, strain panel (AID 1159580);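 further: tested at 20 µM; growth read once vehicle control cultures reached saturation at 30 °C; 1 = growth at the plate median or of vehicle wells; lower values mean less growth of the strain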
Details: growth OD

Measured: normalized growth

COc1cc([C@@H]2c3cc4c(cc3[C@H](OC(C)=O)[C@H]3COC(=O)[C@H]23)OCO4)cc(OC)c1OC
inactive: S. cerevisiae deletion strains, locus YJR066W, strain TOR1, hits give low values 0.932 | S. cerevisiae deletion strains, locus YKL009W, strain mrt4, hits give low values 0.972 | S. cerevisiae deletion strains, locus YKL068W, hits give low values 0.988 | S. cerevisiae deletion strains, locus YKL085W, strain MDH1 (second series), hits give low values 1 | S. cerevisiae deletion strains, locus YKL085W, strain MDH1, hits give low values 1 | S. cerevisiae deletion strains, locus YKL160W, strain elf1, hits give low values 0.999 | S. cerevisiae deletion strains, locus YKL190W, strain CNB1, hits give low values 1 | S. cerevisiae deletion strains, locus YKR001C, strain vps1, hits give low values 0.976 | S. cerevisiae deletion strains, locus YKR026C, strain gcn3, hits give low values 1.01 | S. cerevisiae deletion strains, locus YKR091W, strain srl3, hits give low values 1.01 | S. cerevisiae deletion strains, locus YLL001W, strain dnm1, hits give low values 1 | S. cerevisiae deletion strains, locus YLL026W, hits give low values 1.01 | S. cerevisiae deletion strains, locus YLL041C, strain sdh2, hits give low values 1.01 | S. cerevisiae deletion strains, locus YLR027C, strain aat2, hits give low values 1 | S. cerevisiae deletion strains, locus YLR039C, strain RIC1, hits give low values 0.954 | S. cerevisiae deletion strains, locus YLR058C, strain SHM2, hits give low values 0.998 | S. cerevisiae deletion strains, locus YLR102C, strain apc9, hits give low values 0.974 | S. cerevisiae deletion strains, locus YLR113W, strain HOG1, hits give low values 1.07 | S. cerevisiae deletion strains, locus YLR221C, strain rsa3, hits give low values 1.01 | S. cerevisiae deletion strains, locus YLR258W, strain gsy2, hits give low values 0.997 | S. cerevisiae deletion strains, locus YLR262C, strain YPT6 (second series), hits give low values 0.914 | S. cerevisiae deletion strains, locus YLR262C, strain YPT6, hits give low values 0.933 | S. cerevisiae deletion strains, locus YLR268W, strain sec22, hits give low values 0.984 | S. cerevisiae deletion strains, locus YLR320W, strain mms22, hits give low values 1 | S. cerevisiae deletion strains, locus YLR330W, strain CHS5, hits give low values 0.994 | S. cerevisiae deletion strains, locus YLR342W, strain FKS1 (second series), hits give low values 0.995 | S. cerevisiae deletion strains, locus YLR342W, strain FKS1, hits give low values 1.01 | S. cerevisiae deletion strains, locus YLR357W, strain rsc2, hits give low values 1.06 | S. cerevisiae deletion strains, locus YLR370C, strain arc18, hits give low values 1.01 | S. cerevisiae deletion strains, locus YLR371W, strain rom2, hits give low values 0.992 | S. cerevisiae deletion strains, locus YLR384C, strain iki3, hits give low values 1.02 | S. cerevisiae deletion strains, locus YLR418C, strain cdc73, hits give low values 0.971 | S. cerevisiae deletion strains, locus YML016C, strain PPZ1, hits give low values 0.997 | S. cerevisiae deletion strains, locus YML032C, strain rad52, hits give low values 0.97 | S. cerevisiae deletion strains, locus YML120C, strain ndi1, hits give low values 1 | S. cerevisiae deletion strains, locus YML124C, strain tub3, hits give low values 0.984 | S. cerevisiae deletion strains, locus YMR058W, strain fet3, hits give low values 1.01 | S. cerevisiae deletion strains, locus YMR078C, strain ctf18, hits give low values 0.99 | S. cerevisiae deletion strains, locus YMR125W, strain sto1, hits give low values 1.01 | S. cerevisiae deletion strains, locus YMR129W, hits give low values 1 | S. cerevisiae deletion strains, locus YMR205C, strain PFK2, hits give low values 1.02 | S. cerevisiae deletion strains, locus YMR223W, strain ubp8, hits give low values 0.974 | S. cerevisiae deletion strains, locus YMR231W, strain pep5, hits give low values 0.997 | S. cerevisiae deletion strains, locus YMR307W, strain GAS1, hits give low values 1.02 | S. cerevisiae deletion strains, locus YNL067W, strain RPL9B, hits give low values 1.01 | S. cerevisiae deletion strains, locus YNL071W, strain lat1, hits give low values 1.01 | S. cerevisiae deletion strains, locus YNL128W, strain TEP1, hits give low values 0.992 | S. cerevisiae deletion strains, locus YNL183C, strain NPR1, hits give low values 0.993 | S. cerevisiae deletion strains, locus YNL209W, strain ssb2, hits give low values 0.996 | S. cerevisiae deletion strains, locus YNL233W, strain BNI4, hits give low values 0.997 | S. cerevisiae deletion strains, locus YNL248C, strain rpa49, hits give low values 1.01 | S. cerevisiae deletion strains, locus YNL250W, strain rad50, hits give low values 0.985 | S. cerevisiae deletion strains, locus YNL271C, strain bni1, hits give low values 0.983 | S. cerevisiae deletion strains, locus YNL298W, strain CLA4, hits give low values 0.997 | S. cerevisiae deletion strains, locus YNL307C, strain MCK1, hits give low values 0.98 | S. cerevisiae deletion strains, locus YNL322C, strain KRE1 (second series), hits give low values 1.03 | S. cerevisiae deletion strains, locus YNR049C, strain mso1, hits give low values 1 | S. cerevisiae deletion strains, locus YNR052C, strain pop2, hits give low values 0.973 | S. cerevisiae deletion strains, locus YOL006C, strain TOP1, hits give low values 0.861 | S. cerevisiae deletion strains, locus YOL012C, strain htz1 1.23 | S. cerevisiae deletion strains, locus YOL147C, strain pex11, hits give low values 0.981 | S. cerevisiae deletion strains, locus YOR001W, strain rrp6, hits give low values 1 | S. cerevisiae deletion strains, locus YOR061W, strain CKA2, hits give low values 0.994 | S. cerevisiae deletion strains, locus YOR069W, strain VPS5, hits give low values 0.99 | S. cerevisiae deletion strains, locus YOR070C, strain gyp1, hits give low values 1.01 | S. cerevisiae deletion strains, locus YOR080W, strain dia2, hits give low values 1 | S. cerevisiae deletion strains, locus YOR083W, strain WHI5, hits give low values 1 | S. cerevisiae deletion strains, locus YOR106W, strain vam3, hits give low values 1.02 | S. cerevisiae deletion strains, locus YOR136W, strain idh2, hits give low values 0.98 | S. cerevisiae deletion strains, locus YOR144C, strain elg1, hits give low values 0.99 | S. cerevisiae deletion strains, locus YOR184W, strain ser1, hits give low values 1.01 | S. cerevisiae deletion strains, locus YOR231W, strain MKK1, hits give low values 0.972 | S. cerevisiae deletion strains, locus YOR265W, strain rbl2, hits give low values 1.01 | S. cerevisiae deletion strains, locus YOR270C, strain vph1, hits give low values 0.921 | S. cerevisiae deletion strains, locus YOR290C, strain snf2, hits give low values 1 | S. cerevisiae deletion strains, locus YOR316C, strain cot1, hits give low values 0.992 | S. cerevisiae deletion strains, locus YPL051W, strain arl3, hits give low values 1 | S. cerevisiae deletion strains, locus YPL078C, strain atp4, hits give low values 0.998 | S. cerevisiae deletion strains, locus YPL106C, strain sse1, hits give low values 1.02 | S. cerevisiae deletion strains, locus YPL240C, strain hsp82, hits give low values 1.01 | S. cerevisiae deletion strains, locus YPL256C, strain CLN2, hits give low values 0.986 | S. cerevisiae deletion strains, locus YPR119W, strain clb2, hits give low values 0.986 | S. cerevisiae deletion strains, locus YPR141C, strain kar3, hits give low values 0.98 | S. cerevisiae deletion strains, locus YPR163C, strain tif3, hits give low values 0.991 | S. cerevisiae deletion strains, locus YPR167C, strain met16, hits give low values 0.969 | S. cerevisiae deletion strains, strain wtn01, hits give low values 1 | S. cerevisiae strains, strain wild type, hits give low values 1
